The record followed here is PubChem BioAssay.

Activity calls are given as the source filed them. Unless noted, no rule for the calls is given here.

The nature of assay [1]: HepG2 liver cancer cell viability effects, profiling panel, resazurin fluorescence, 24 h, PK04 Diversity Set (AID 1172). Also: test concentration not given here. The following applies: higher = more signal.
The nature of assay [2]: basal S. cerevisiae growth modulation, no modifier, primary screen, OD600, strain BY4716, 24 h, basal condition (AID 1173). As to conditions: OD600, 24 h, higher = more signal, called active from +8 up or from −8 down.
The nature of assay [3]: MM1S myeloma cell viability, profiling panel, resazurin fluorescence, basal, 24 h, PK04 Diversity Set (AID 1174).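 Also: MM1S multiple myeloma cell line; test concentration not given here.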 The following applies: higher = more signal, called active from +8 up or from −8 down.
For assay [4], the target named is Dihydroorotate dehydrogenase (quinone), mitochondrial (Plasmodium falciparum (isolate 3D7)) (UniProt Q08210). The assay is described as follows: PfDHODH enzyme inhibitors, primary screen, biochemical, C-terminal His tag, absorbance 600 nm (AID 1175).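 Also: recombinant parasite enzyme with a five histidine tag at its C terminus; test concentration not given here.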 The following applies: DCIP absorbance 600 nm, higher = more signal, called active from +8 up or from −8 down.
Assay [5] can be described thus: P. aeruginosa biofilm formation inhibitors, primary screen, strain PAO1, LB-PBS medium, absorbance 600 nm (AID 1176). Also: test concentration not given here. As to conditions: P. aeruginosa PAO1 growth/biofilm, A600, 12 h; higher = more signal.
The nature of assay [6]: S. cerevisiae RM11-1a growth modifiers, primary screen, strain RM11-1a, OD600, basal, 24 h (AID 1177).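 Also: cultures grown under basal conditions with no added stressor; test concentration not given here.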 As to conditions: OD600, 24 h, higher = more signal, called active from +8 up or from −8 down.
A short description of assay [7]: E. coli acrAB mutant growth effects, primary screen, E. coli filamentation inducers, strain DRC39, OD650, 24 h (AID 1178).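 Also: growth measured as culture turbidity by optical density at 650 nm; test concentration not given here.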 The following applies: higher = more signal, called active from +8 up or from −8 down.
A short description of assay [8]: E. coli acrAB mutant growth effects, primary screen, E. coli filamentation inducers, strain DRC39, OD650, 48 h (AID 1179).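 Also: screen aims at cell division blockers that make cells filament.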 The following applies: E. coli DRC39 delta-acrAB growth, higher = more signal, called active from +8 up or from −8 down.
Assay [9] can be described thus: RPMI8226 myeloma cell viability, profiling panel, resazurin fluorescence, basal, 24 h, PK04 Diversity Set (AID 1180).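 Also: RPMI8826 multiple myeloma cell line at 5000 cells per well; test concentration not given here.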 The following applies: higher = more signal.
Assay [10] addresses E3 ubiquitin-protein ligase XIAP (Homo sapiens) (UniProt P98170). In words: XIAP binders, primary screen, biophysical, small-molecule microarray, fluorescence 635 nm (AID 1181).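 Also: score merges 667 nm emission and signal to noise over triplicate slides.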 The following applies: small-molecule microarray binding, higher = more signal.

E3 ubiquitin-protein ligase XIAP (Homo sapiens), sequence (P98170 whole entry, looked up): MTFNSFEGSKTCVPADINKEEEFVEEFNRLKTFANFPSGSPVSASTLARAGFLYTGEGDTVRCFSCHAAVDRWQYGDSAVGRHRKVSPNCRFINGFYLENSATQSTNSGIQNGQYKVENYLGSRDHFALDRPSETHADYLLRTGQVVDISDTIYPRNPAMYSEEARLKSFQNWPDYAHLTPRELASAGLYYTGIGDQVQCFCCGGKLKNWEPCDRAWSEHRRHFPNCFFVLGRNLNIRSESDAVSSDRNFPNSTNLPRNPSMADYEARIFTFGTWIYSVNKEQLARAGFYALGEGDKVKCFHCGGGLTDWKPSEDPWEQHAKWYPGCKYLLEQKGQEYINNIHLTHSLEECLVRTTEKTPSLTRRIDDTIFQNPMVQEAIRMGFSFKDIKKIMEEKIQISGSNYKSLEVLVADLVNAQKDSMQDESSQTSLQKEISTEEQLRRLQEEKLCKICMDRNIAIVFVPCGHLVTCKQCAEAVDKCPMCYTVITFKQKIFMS
Dihydroorotate dehydrogenase (quinone), mitochondrial (Plasmodium falciparum (isolate 3D7)), sequence (Q08210 whole entry, looked up): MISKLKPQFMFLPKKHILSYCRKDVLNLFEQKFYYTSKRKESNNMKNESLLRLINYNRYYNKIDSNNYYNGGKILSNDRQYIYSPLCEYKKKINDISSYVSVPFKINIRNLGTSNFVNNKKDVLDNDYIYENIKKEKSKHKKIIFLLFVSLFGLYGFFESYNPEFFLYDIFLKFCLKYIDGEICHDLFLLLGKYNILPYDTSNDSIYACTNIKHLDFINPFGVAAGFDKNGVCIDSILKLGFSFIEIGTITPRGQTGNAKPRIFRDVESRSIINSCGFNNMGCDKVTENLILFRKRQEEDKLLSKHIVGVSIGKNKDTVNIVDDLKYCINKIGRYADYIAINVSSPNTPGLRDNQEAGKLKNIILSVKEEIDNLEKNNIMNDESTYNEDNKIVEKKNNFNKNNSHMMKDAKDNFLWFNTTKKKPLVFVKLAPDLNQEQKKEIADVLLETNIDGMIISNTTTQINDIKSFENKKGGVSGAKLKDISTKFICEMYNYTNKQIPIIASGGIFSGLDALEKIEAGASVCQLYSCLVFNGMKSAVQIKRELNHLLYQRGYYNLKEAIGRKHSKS

For `CCCCCCc1nc(-c2ccc(-c3ccc(Cl)c(Cl)c3)o2)cc2c1[Si](C(C)C)(C(C)C)O[C@H]2c1ccccc1`, the z-score was 1.32 in assay [1]; -0.911 (inactive) in assay [2]; 0.551 (inactive) in [3]; -0.771 (inactive) in assay [5]; -0.361 (inactive) in assay [6]; 0.708 (inactive) in [7]. Moreover, the z-score was 0.447 (inactive) in assay [8] and 0.0719 in assay [9]. In addition, the composite z-score is -0.206 (inactive) in [4] and -0.0641 in assay [10].

For `O=C(NCc1ccccc1)[C@@H]1c2ccccc2C(=O)N(C2Cc3ccccc3C2)[C@H]1c1ccc(CO)cc1`, the z-score in assay [1] was -0.786; in assay [2] it was 0.848 (inactive); in assay [3], -0.139 (inactive); in assay [5] it was 0.581 (inactive); in assay [6], 0.644 (inactive); in assay [7], 0.0426 (inactive). In addition, the z-score was -0.15 (inactive) in [8] and 0.12 in assay [9]. Further, the composite z-score was 0.211 (inactive) in assay [4] and -0.133 in assay [10].

`CCCC[C@H]1C[C@@H]1[C@@H]1N(P(=O)(c2ccccc2)c2ccccc2)C[C@@](O)(c2ccccc2)CC12CC2`: the z-score was 2.63 in assay [1]; -0.763 (inactive) in assay [2]; 1.07 (inactive) in [3]; 0.122 (inactive) in assay [5]; 0.781 (inactive) in [6]; -0.446 (inactive) in [7]. Also, the results for the z-score in assay [8] and in [9] were -0.412 (inactive) and -1.79, respectively. In addition, the composite z-score was -0.244 (inactive) in assay [4] and 0.0447 in assay [10].

As to `C=C(CCCC)/C(=C/C[C@@H](OC(C)=O)c1cccc(OCCO)c1)c1cnc2ccccc2c1`, the z-score in assay [1] was -0.256; in assay [2], -0.236 (inactive); in assay [3] it was -0.657 (inactive); in assay [5] it was 0.108 (inactive); in [6] it was 0.647 (inactive); in assay [7] it was 0.309 (inactive). Besides, the z-score is -0.132 (inactive) in assay [8] and 0.418 in assay [9]. Besides, the composite z-score in assay [4] was -3.06 (inactive); in assay [10], -0.173.

As for `C=CC[C@@]1(C(=O)N2CCCCC2)N=C(c2ccc(OCCCO)cc2)O[C@@H]1c1ccccc1CN=[N+]=[N-]`, the z-score in assay [1] was 0.0157; in [2], -0.924 (inactive); in assay [3], -1.13 (inactive); in assay [5] it was 0.205 (inactive); in assay [6], 0.607 (inactive); in assay [7] it was 0.673 (inactive). Moreover, the z-score in [8] is -0.526 (inactive); in [9] it was -1.97. Also, the composite z-score in assay [4] was -0.0512 (inactive); in [10] it was 0.0297.

As for `CCOC(=O)C1=C[C@@H](C(C)C)N(S(=O)(=O)c2ccc(C)cc2)[C@H]1c1ccccc1F`, the z-score was -0.298 in assay [1]; 0.81 (inactive) in [2]; -0.328 (inactive) in [3]; 0.133 (inactive) in [5]; 0.411 (inactive) in assay [6]; -0.77 (inactive) in assay [7]. Further, the z-score in assay [8] is 0.0503 (inactive); in assay [9] it was -0.807. Further, the composite z-score in assay [4] was -0.471 (inactive); in assay [10] it was -0.139.

Consider `OCC1C=C(/C=C/c2ccccc2)CN1Cc1ccccc1Br` (stereo not given), for which the z-score in assay [1] is 0.233; in assay [2], -9.92 (active); in assay [3] it was -0.813 (inactive); in assay [5] it was -0.0461 (inactive); in assay [6] it was -0.877 (inactive); in assay [7], 1.79 (inactive). For the same compound, the z-score is 0.183 (inactive) in assay [8] and -0.589 in assay [9]. Further, the figures for the composite z-score in [4] and in [10] were -0.0313 (inactive) and -0.122, respectively.

Consider `CCOC(=O)C[C@H]1[C@H](OC(=O)c2ccc(C(=O)c3ccccc3)cc2)[C@@H](NC(=O)c2ccccc2)c2cc(OCCCO)ccc2N1C(=O)c1ccccc1`, for which the z-score in assay [1] is -0.529; in assay [2] it was 0.783 (inactive); in [3], -0.224 (inactive); in assay [5], 0.137 (inactive); in assay [6], 0.144 (inactive); in [7], 0.158 (inactive). The z-score in assay [8] is 0.293 (inactive); in [9], 0.247. Moreover, the composite z-score in assay [4] is -0.206 (inactive); in assay [10], -0.0152.

For `CO[C@H]1O[C@H](CO)[C@@H](OC(=O)Nc2ccccc2)[C@@H]2OC(=O)[C@@H](Cc3ccc4ccccc4c3)C/C=C/C[C@H](Cc3ccc4ccccc4c3)C(=O)O[C@@H]12`, the z-score in assay [1] was -1.72; in assay [2], -0.456 (inactive); in assay [3], -0.588 (inactive); in assay [5], 0.509 (inactive); in assay [6] it was -0.474 (inactive); in assay [7], 1.13 (inactive). Besides, the figures for the z-score in assay [8] and in [9] were 1.09 (inactive) and -1.15, respectively. In addition, the composite z-score in [4] was -2.21 (inactive); in assay [10] it was 1.54.

Regarding `CN1C(=O)C2C=CC(C(O)c3ccccc3)N(N3CCCCC3)C2C1=O` (stereo not given), the z-score in assay [1] is -0.894; in assay [2], 0.429 (inactive); in assay [3] it was -0.983 (inactive); in assay [5], 0.462 (inactive); in [6] it was -0.023 (inactive); in assay [7] it was -1.32 (inactive). Further, the z-score in [8] is -1.4 (inactive); in assay [9] it was -1.56. Further, the figures for the composite z-score in assay [4] and in assay [10] were 0.0669 (inactive) and 0.263, respectively.

Turning to `COc1ccc(C(=O)Nc2ccc(CN3C(=O)[C@]4(O[C@H](CC(=O)N5CCC[C@H]5CO)[C@@H]([Si](C)(C)c5ccc(OC)cc5)[C@@H]4C)c4ccccc43)cc2)cc1`, the z-score in assay [1] is -1.79; in [2], 0.082 (inactive); in assay [3], -2.05 (inactive); in assay [5] it was 0.0245 (inactive); in assay [6], 0.557 (inactive); in assay [7] it was -0.0895 (inactive). Further, the z-score is -0.381 (inactive) in assay [8] and -4.49 in assay [9]. In addition, the composite z-score in [4] was -2.56 (inactive); in [10], -0.361.

Take `O=C1O[C@@H](c2ccccc2)[C@@H](c2ccccc2)N2[C@@H](c3ccccc3OCCO)[C@]3(C(=O)Nc4ccccc43)[C@@H](C(=O)O)[C@H]12`: the z-score in assay [1] is -0.0985; in assay [2], -2.46 (inactive); in [3] it was 0.19 (inactive); in [5], 0.986 (inactive); in assay [6], 0.324 (inactive); in assay [7], -0.582 (inactive). Moreover, the z-score in [8] is -0.76 (inactive); in assay [9], 0.125. The composite z-score in [4] was -0.487 (inactive); in assay [10], 0.0755.

As to `CCCCC(=C=CC[C@@H](O)c1cccc(OCCO)c1)C[C@@H](O)c1ccccn1`, the z-score in assay [1] was 0.599; in assay [2], -1.56 (inactive); in assay [3] it was 0.0382 (inactive); in assay [5], 0.968 (inactive); in assay [6], 0.129 (inactive); in [7] it was 0.584 (inactive). Besides, the results for the z-score in assay [8] and in assay [9] were 0.493 (inactive) and 0.695, respectively. Also, the values for the composite z-score in assay [4] and in [10] were -1.42 (inactive) and -0.102, respectively.
